Hits are enriched below; roughly 3% of the tested compounds scored in any of these assays.
C8 TRAIL sens: sensitizes caspase-8 expressing cells to TRAIL | NB7+C8 cells + TRAIL, ATPlite viability luminescence | inhibition (viability loss, TRAIL sensitization), % at 10 µM | 360,000 compounds, 1% hits | AID 624354;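 active = compounds causing at least 50% loss of cell viability in the single-dose screen, relative to plate controls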
SENP6 block: inhibitors of human SENP6 protease; Q9GZR1; Recombinant SENP6 catalytic domain, aminoluciferin luminescence; inhibition, % at 10 µM; 330,000 compounds, 1.8% hits; AID 2599;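 active = inhibition above about 50% at the single tested dose, limit read from the data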
SENP8 block-1: inhibitors of human SENP8 protease | recombinant SENP8, Nedd8 substrate fluorescence | inhibition, % at 20 µM | 360,000 compounds, 0.64% hits | AID 602440; in the data active = inhibition mostly above about 40%, no sharp cut-off; inactive = mostly below about 27%
Target sequence (Q96LD8 whole entry, looked up): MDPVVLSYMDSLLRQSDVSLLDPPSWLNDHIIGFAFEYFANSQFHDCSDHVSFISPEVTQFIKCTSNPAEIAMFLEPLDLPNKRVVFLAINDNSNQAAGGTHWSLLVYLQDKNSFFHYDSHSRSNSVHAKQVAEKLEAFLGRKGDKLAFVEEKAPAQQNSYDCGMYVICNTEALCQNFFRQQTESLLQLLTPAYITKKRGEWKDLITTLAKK
SENP8 block-2: SENP8 protease inhibition | inhibition, % at 10 µM | AID 2540 | 330,000 compounds, 1.2% hits | purified SENP8, Z-RLRGG-aminoluciferin cleavage, luminescence | Q96LD8; in the data active = inhibition above about 50%
PPC-1+TRAIL kill: compounds killing PPC-1 cancer cells with TRAIL present (potentiator screen, no TRAIL-free arm); PPC-1 cells + TRAIL, ATPLite viability luminescence; cell killing (% activity), % at 4 µM or 5 µM; 220,000 compounds, 0.41% hits;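 active = cell killing above 50% in the first pass at 4 µM, then a duplicate retest at 5 µM averaging 50% or more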
SENP7 inh: SENP7 protease inhibition. AID 434973. recombinant SENP7, Z-RLRGG-aminoluciferin luminescence, 40 min. inhibition, % at 5 µM. 330,000 compounds, 1.5% hits;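 active = inhibition above about 50% at the single test dose, limit read from the data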
SENP8 conf: human SENP8 inhibition, confirmed; 6,200 compounds, 40% hits; inhibition, % at 12.5 µM; AID 488912; shares compounds with SENP7 inh; Recombinant SENP8, Z-RLRGG-aminoluciferin luminescence, 60 min;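 active = mean inhibition across replicates above about 50%, limit read from the data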
SENP6 confirm: confirmation of human SENP6 protease inhibitors | shares compounds with SENP7 inh | recombinant SENP6, Z-RLRGG-aminoluciferin luminescence | inhibition, % at 12.5 µM | 6,200 compounds, 58% hits | AID 488915
SENP7 confirm: human SENP7 inhibition, confirmed. shares compounds with SENP7 inh. recombinant SENP7, Z-RLRGG-aminoluciferin luminescence, 40 min. inhibition, % at 12.5 µM. 6,200 compounds, 69% hits. AID 488917
Casp3 select: caspase-3 inhibition (SENP selectivity assay); shares compounds with SENP7 inh; AID 488918; inhibition, % at 12.5 µM; 6,200 compounds, 60% hits; purified caspase-3, Z-DEVD-aminoluciferin luminescence, 60 min;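 active = mean inhibition above about 50%, limit read from the data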
Target sequence (P42574 28-227 limits assumed): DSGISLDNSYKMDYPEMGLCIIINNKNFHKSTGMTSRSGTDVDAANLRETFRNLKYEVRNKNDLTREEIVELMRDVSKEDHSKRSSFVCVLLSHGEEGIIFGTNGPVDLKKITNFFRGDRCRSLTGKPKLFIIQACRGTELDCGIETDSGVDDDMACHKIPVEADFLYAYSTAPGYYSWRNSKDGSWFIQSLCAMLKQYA
SENP luc ctr: counter-screen for SENP inhibitors: luminescence interference. shares compounds with SENP7 inh. Pre-incubated SENP8/Z-RLRGG-aminoluciferin, luciferase luminescence interference. inhibition, % at 12.5 µM. 6,200 compounds, 39% hits;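 active = mean inhibition above about 50% when retested at one dose, limit read from the data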
Of the large screens only hits and unclear results are named; the others gave an inactive call (follow-up assays come after a bar, where shown).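 The calls were made as follows, unless noted: active = mean inhibition above about 50% in the one-dose retest (limit read from the data); inactive = the rest.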

c1ccc(-c2noc(C3CCCCC3)n2)nc1	SENP6 block 59, SENP7 inh 55 | SENP8 conf inactive | SENP6 confirm 50 | SENP7 confirm 83 | Casp3 select 79 | SENP luc ctr inactive
COc1ccc(C(=O)NNC(=O)CSc2nnc(C)n2C)cc1	none
C=C1CCc2c([nH]c3ccc(OCC(C)C)cc23)C1=O	C8 TRAIL sens 89, SENP6 block 95 (no result: PPC-1+TRAIL kill) | SENP8 conf inactive | SENP6 confirm inactive | SENP7 confirm inactive | Casp3 select inactive | SENP luc ctr inactive
O=C(NNC(=S)Nc1ccccc1Cl)c1ccccc1Br	SENP6 block 73, SENP8 block-2 73, SENP7 inh 67 (no result: PPC-1+TRAIL kill) | SENP8 conf inactive | SENP6 confirm inactive | SENP7 confirm inactive | Casp3 select inactive | SENP luc ctr inactive
Cc1ccccc1C(C(=O)NC1CCCCC1)N(C(=O)c1ccccn1)c1cccnc1 (stereo not given)	none
COc1ccc(-c2noc(CCC(=O)Nc3cccnc3)n2)cc1	none (no result: PPC-1+TRAIL kill)
CC1=NCCN1CCNC(=O)Nc1cc(C)cc(C)c1	none
COc1ccccc1NC(=O)c1ccc(CSc2ccccc2)o1	none (no result: PPC-1+TRAIL kill)
COC(=O)c1ccc2c(c1O)C(=O)c1ccccc1C2=O	SENP6 block 71 | SENP8 conf inactive | SENP6 confirm 55 | SENP7 confirm 66 | Casp3 select 74 | SENP luc ctr inactive
CC(=O)Nc1cccc(C(=O)OCC(=O)c2ccccc2Cl)c1	SENP7 inh 61 | SENP8 conf 72 | SENP6 confirm inactive | SENP7 confirm 89 | Casp3 select 70 | SENP luc ctr 74
COc1cc(/C=N/Nc2ccc(C(=O)O)cc2)ccc1O	SENP6 block 99, SENP8 block-2 96, SENP7 inh 98 | SENP8 conf 98 | SENP6 confirm 98 | SENP7 confirm 103 | Casp3 select 94 | SENP luc ctr 97
COc1cc(SC)ccc1C(=O)Nc1ccc2ncccc2c1	SENP6 block 94, SENP8 block-2 88, SENP7 inh 88 (no result: PPC-1+TRAIL kill) | SENP8 conf inactive | SENP6 confirm 77 | SENP7 confirm 95 | Casp3 select 68 | SENP luc ctr inactive
Cc1cccc(C(=O)NNC(=O)c2ccc(Cl)cc2)c1O	SENP6 block 54.7 | SENP8 conf 52.3 | SENP6 confirm inactive | SENP7 confirm 77.3 | Casp3 select 71.1 | SENP luc ctr 62.2
Cc1cccnc1NC1(C(F)(F)F)N=C(c2ccccc2)NC1=O (stereo not given)	none
CCCCCCCCn1c2c(c(=N)c3ccccc31)CCC2	none (no result: PPC-1+TRAIL kill)
Cc1cc(C)c(NC(=O)CSc2nnc(-c3ccncc3)n2Cc2ccco2)c(C)c1	SENP7 inh 69.9 | SENP8 conf inactive | SENP6 confirm inactive | SENP7 confirm inactive | Casp3 select inactive | SENP luc ctr inactive
CCOc1ccccc1NC(=O)Nc1ccc2c(c1)CCC2	SENP6 block 69.5, SENP7 inh 52.9 (no result: PPC-1+TRAIL kill) | SENP8 conf 53.4 | SENP6 confirm 68.0 | SENP7 confirm 87.0 | Casp3 select inactive | SENP luc ctr inactive
CCCC(=Nc1ccccc1)C1=C(O)C(C(=O)OC)C(C)(C)CC1=O (stereo not given)	none
COc1ccc(NC(=O)c2cccc(NC(=O)c3ccccc3)c2)cc1	none (no result: PPC-1+TRAIL kill)
O=C1/C(=N\S(=O)(=O)c2cccs2)C([n+]2ccc(CCCc3ccccc3)cc2)=C([O-])c2ccccc21	SENP6 block 59.7 | SENP8 conf inactive | SENP6 confirm inactive | SENP7 confirm inactive | Casp3 select inactive | SENP luc ctr inactive
CC(=O)Nc1ccc(N2C(=O)c3ccc(C(=O)Nc4nnc(SCc5ccc(F)cc5)s4)cc3C2=O)cc1	none
Cc1cccnc1Nc1nc(-c2ccc(O)cc2)cs1	SENP6 block 93, SENP8 block-2 96, SENP7 inh 94 | SENP8 conf 96 | SENP6 confirm 98 | SENP7 confirm 102 | Casp3 select 89 | SENP luc ctr 97
Clc1ccc(Cc2nc(-c3cccnc3)no2)cc1	none
COc1ccc(CNC(=O)CN2CCC(NC(=O)c3ccc(OC)cc3)CC2)cc1	none (no result: PPC-1+TRAIL kill)
CC1(C2CC2)NC(=O)N(CC(=O)NCC(=O)Nc2ccc(F)c(F)c2F)C1=O (stereo not given)	none (no result: PPC-1+TRAIL kill)
Cc1oc2c(CN3CCCCC3)c(O)ccc2c(=O)c1-c1ccc(Cl)cc1	none (no result: PPC-1+TRAIL kill)
Cc1ccc(OCCn2ncc3ccccc3c2=O)c(C)c1	none (no result: PPC-1+TRAIL kill)
COc1ccc(NC(=O)Nc2nccs2)cc1	SENP6 block 73.9, SENP7 inh 56.4 | SENP8 conf inactive | SENP6 confirm inactive | SENP7 confirm 79.6 | Casp3 select 77.0 | SENP luc ctr 63.4
COc1cccc(C(=O)Nc2cccc(NC(=O)c3ccccc3Cl)c2)c1	none (no result: PPC-1+TRAIL kill)
CCO[C@H]1OC(C(=O)N2CCOCC2)=C[C@@H](C2CC2)[C@@H]1CCCO	none
CCOc1ccccc1NC(=O)COC(=O)c1cnc(C)cn1	none (no result: PPC-1+TRAIL kill)
N#C/C(=C/c1ccc(N2CCOCC2)c([N+](=O)[O-])c1)C(N)=O	SENP7 inh 90 | SENP8 conf inactive | SENP6 confirm inactive | SENP7 confirm inactive | Casp3 select inactive | SENP luc ctr inactive
O=[N+]([O-])c1ccc(-c2ccc(C=Nc3cccc4ccccc34)o2)cc1	SENP6 block 83.2, SENP7 inh 52.2 | SENP8 conf inactive | SENP6 confirm inactive | SENP7 confirm inactive | Casp3 select inactive | SENP luc ctr inactive
CCN(CC)c1ccc(NC(=S)NC(=O)c2ccco2)cc1	none (no result: PPC-1+TRAIL kill)
O=[N+]([O-])c1ccc2cn(-c3ccccc3)nc2c1	SENP8 block-2 60.5, SENP7 inh 81.2 | SENP8 conf inactive | SENP6 confirm 69.6 | SENP7 confirm 91.7 | Casp3 select 69.1 | SENP luc ctr inactive
